Data taken from PubChem BioAssay (NCATS).
Results filed as inconclusive are left out. Entries that show only a call come without a potency. The source made the active and inactive calls. Unless noted, the call rests on the fitted dose curve; in most records, active means well fitted curve in the direction sought with a large enough effect; inconclusive means small, poorly fitted or top-dose-only effect, or another doubt; inactive means no such curve, though single readings can be large; an effect the other way counts as inactive or inconclusive.

Experiments:
[1] = P-glycoprotein substrates identified in KB-3-1 adenocarcinoma cell line, qHTS therapeutic library screen (AID 1346986); further: nearly all actives have a fitted effect of over 60% in size;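 further: potency means the concentration at half of the fitted maximal effect; potency is for cytotoxicity meaning loss of cell viability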
How it was run: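 Compounds were tested in dose-response against KB-3-1 and KB-8-5-11 cells at 37 degree C for 72 h, and viability was measured by luminescence. AC50 values came from curve fitting with class-based activity calls.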

[2] = Primary qHTS for inhibitors of nuclear receptor binding SET domain protein 2 (NSD2) in an isogenic RCH-ACV NSD2 p.E1099K mutant (9B) (AID 1645876); further: nearly all actives have a fitted effect of over 70% in size; further: potency means the concentration at half of the fitted maximal effect
[3] = Primary qHTS for inhibitors of nuclear receptor binding SET domain protein 2 (NSD2) in an RCH-ACV wild type WT cells (2C) (AID 1645877); further: nearly all actives have a fitted effect of over 70% in size; further: potency means the concentration at half of the fitted maximal effect
[4] = biological target: Glutathione peroxidase 1 (Homo sapiens) (UniProt P07203); assay: Primary qHTS Assay for Inhibitors of Recombinant Selenoprotein Glutathione Peroxidase 1 (GPX1) (AID 1845191); further: nearly all actives have a fitted effect of over 65% in size
How it was run: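 GR-coupled assay: compounds preincubated 30 min at room temperature with GPX1, then reaction started with CHP; final 10 nM GPX1, 1 mM GSH, 0.5 mM CHP, 0.5 mM NADPH, 100 nM GR, 0.01% BSA, pH 7.5 Tris buffer. NADPH fluorescence (340/450 nm) read at 0 and 15 min.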

[5] = biological target: Phospholipid hydroperoxide glutathione peroxidase GPX4 (Homo sapiens) (UniProt P36969); assay: Primary qHTS Assay for Inhibitors of Recombinant Selenoprotein Glutathione Peroxidase 4 (GPX4) (AID 1845192); details: outcome: dose series up to 50 µM unless noted; further: nearly all actives have a fitted effect of over 65% in size
How it was run: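 GR-coupled assay: recombinant GPX4 preincubated 30 min with compound at room temperature; final 200 nM GPX4, 1 mM GSH, 0.5 mM cumene hydroperoxide, 0.5 mM NADPH, 100 nM GR, 0.01% BSA, pH 7.5 Tris. NADPH fluorescence (340/450 nm) read at 0 and 15 min.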

[6] = qHTS drug screen for cell cycle checkpoint inhibitors in PARPi-resistant BRCA-mutant ovarian cancer cell lines. (AID 1963452; calls by dose curve); details: PEO1/OlaR viability, CellTiter-Glo luminescence, 96 h, stronger effect = lower value
How it was run: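 PEO1, PEO4 and PEO1/OlaR ovarian cancer cells, 600 per well, exposed 96 h at 37C to a dilution series. Viability read by CellTiter-Glo luminescence, normalized to DMSO and empty wells; activity summarized as Z-AUC.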

[7] = biological target: Catechol O-methyltransferase (Homo sapiens) (UniProt P21964); assay: Confirmatory Screen for Target Class Profiling of Small Molecule Inhibitors of Methyltransferases (AID 1745852; calls by dose curve; further: potency means the concentration at half of the fitted maximal effect); details: MTase-Glo luminescence, SAH detection, recombinant enzyme; measured here: COMT max response; stronger effect = lower value
[8] = biological target: Guanidinoacetate N-methyltransferase (Homo sapiens) (UniProt Q14353); assay: as above; details: activity change, negative = inhibition: at 57.3 µM (top of the series) unless noted
[9] = biological target: Nicotinamide N-methyltransferase (Homo sapiens) (UniProt P40261); assay: as above; details: MTase-Glo luminescence, SAH detection, recombinant enzyme; measured here: NNMT max response; stronger effect = lower value
[10] = biological target: Phenylethanolamine N-methyltransferase (Homo sapiens) (UniProt P11086); assay: as above; details: MTase-Glo luminescence, SAH detection, recombinant enzyme; measured here: PNMT max response; stronger effect = lower value
[11] = measured here: PEO1 parental Z-AUC

Chain of Glutathione peroxidase 1 (Homo sapiens) (P07203 whole entry, looked up): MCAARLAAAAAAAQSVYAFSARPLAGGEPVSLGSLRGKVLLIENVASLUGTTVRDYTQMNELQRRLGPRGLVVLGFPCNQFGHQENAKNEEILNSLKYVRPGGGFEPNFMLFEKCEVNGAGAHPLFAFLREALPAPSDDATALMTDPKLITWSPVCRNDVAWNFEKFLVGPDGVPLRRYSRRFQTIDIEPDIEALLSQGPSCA
Chain of Phospholipid hydroperoxide glutathione peroxidase GPX4 (Homo sapiens) (P36969 whole entry, looked up): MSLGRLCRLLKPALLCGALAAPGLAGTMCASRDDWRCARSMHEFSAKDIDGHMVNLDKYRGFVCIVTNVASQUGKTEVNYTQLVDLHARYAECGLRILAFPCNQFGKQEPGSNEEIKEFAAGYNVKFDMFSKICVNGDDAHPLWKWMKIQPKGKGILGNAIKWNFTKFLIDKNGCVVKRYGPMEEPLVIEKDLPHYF
Chain of Nicotinamide N-methyltransferase (Homo sapiens) (P40261 whole entry, looked up): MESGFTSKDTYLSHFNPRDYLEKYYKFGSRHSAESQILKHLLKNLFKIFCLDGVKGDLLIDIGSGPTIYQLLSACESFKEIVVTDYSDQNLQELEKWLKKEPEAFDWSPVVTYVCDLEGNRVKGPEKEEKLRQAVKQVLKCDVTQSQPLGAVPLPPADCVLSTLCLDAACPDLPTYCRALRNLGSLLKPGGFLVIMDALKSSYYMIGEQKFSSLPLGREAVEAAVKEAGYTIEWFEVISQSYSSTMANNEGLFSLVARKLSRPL
Chain of Catechol O-methyltransferase (Homo sapiens) (P21964 whole entry, looked up): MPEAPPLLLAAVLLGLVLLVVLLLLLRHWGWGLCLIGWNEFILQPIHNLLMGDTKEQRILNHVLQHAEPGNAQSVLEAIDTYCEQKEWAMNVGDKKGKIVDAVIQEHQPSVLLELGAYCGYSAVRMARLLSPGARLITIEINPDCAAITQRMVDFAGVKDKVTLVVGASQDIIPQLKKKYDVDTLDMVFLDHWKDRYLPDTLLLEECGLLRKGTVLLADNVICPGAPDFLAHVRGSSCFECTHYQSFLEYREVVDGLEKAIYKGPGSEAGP
Chain of Phenylethanolamine N-methyltransferase (Homo sapiens) (P11086 whole entry, looked up): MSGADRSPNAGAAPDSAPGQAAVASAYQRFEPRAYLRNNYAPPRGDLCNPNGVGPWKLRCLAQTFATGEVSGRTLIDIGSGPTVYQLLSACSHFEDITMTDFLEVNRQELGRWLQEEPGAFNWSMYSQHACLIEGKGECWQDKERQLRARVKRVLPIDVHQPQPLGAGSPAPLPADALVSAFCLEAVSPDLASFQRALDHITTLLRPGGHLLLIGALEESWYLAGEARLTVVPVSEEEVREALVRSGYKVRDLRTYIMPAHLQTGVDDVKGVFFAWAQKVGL

## CCCC(NC(=O)/C(C#N)=C/c1cccc(Br)n1)c1ccccc1 (stereo not drawn)
[1]
  Potency: 16.4 µM (active)
[2]
  Potency: 2.91 µM (active)

## CSC(Cc1ccc(Cl)cc1)C(=O)Nc1ccc(Cl)cc1C(=O)O (stereo not drawn)
[1]
  Potency: inactive
[2]
  Potency: inactive
[3]
  Potency: inactive
[4]
  Potency: inactive

## Oc1cccc(-c2nc(N3CCOCC3)c3sccc3n2)c1
[1]
  Potency: 5.17 µM (active)
[2]
  Potency: 1.3 µM (active)
[3]
  Potency: 1.16 µM (active)
[4]
  Potency: inactive

## O=c1sn(-c2cccc3ccccc23)c(=O)n1Cc1ccccc1
[1]
  Potency: inactive
[2]
  Potency: inactive
[5]
  Potency: inactive
[6]
  Z-AUC: 0.462 (inactive)
[6]; [11]
  Z-AUC: 0.135
[6]; measured here: PEO4 Z-AUC
  Z-AUC: 0.0223

## Cc1cc(-c2nc(C(=O)Nc3cn(C4CCOCC4)nc3C(N)=O)co2)ccn1
[1]
  Potency: 16.4 µM (active)
[2]
  Potency: 9.2 µM (active)
[3]
  Potency: 16.4 µM (active)
[4]
  Potency: inactive

## CC(C)n1cnc2c(NCc3cccc(C(F)(F)F)c3)ncnc21
[1]
  Potency: inactive
[4]
  Potency: inactive

## C[C@@]1(F)[C@H](O)[C@@H](CO)O[C@H]1n1ccc(N)nc1=O
[1]
  Potency: inactive
[2]
  Potency: inactive
[3]
  Potency: inactive

## O=C1O[C@H](C(O)CO)C(=O)C1=O (stereo partly drawn)
[1]
  Potency: inactive
[2]
  Potency: inactive
[4]
  Potency: inactive

## CC(=O)[C@H]1CCC2C3CCC4=CC(=O)CC[C@]4(C)C3[C@H](O)C[C@@]21C (stereo partly drawn)
[1]
  Potency: inactive
[2]
  Potency: inactive
[3]
  Potency: inactive
[4]
  Potency: inactive

## Clc1cc(Cl)c2c(c1)N=C1CCCCCN1C2
[1]
  Potency: inactive
[2]
  Potency: inactive
[3]
  Potency: inactive
[4]
  Potency: inactive

## O=C(/C=C/c1nc2ccccc2[nH]1)c1c(-c2ccccc2)c2cc(Cl)ccc2[nH]c1=O
[1]
  Potency: 7.31 µM (active)
[2]
  Potency: 1.16 µM (active)
[3]
  Potency: 1.03 µM (active)
[4]
  Potency: inactive

## Cc1cc(N2CCOCC2)cc2[nH]c(-c3c(NCC(O)c4cccc(Cl)c4)cc[nH]c3=O)nc12 (stereo not drawn)
[1]
  Potency: 2.06 µM (active)
[2]
  Potency: 1.64 µM (active)
[3]
  Potency: 1.46 µM (active)

## C=C(C)[C@@H]1CCC2=CC(=O)C[C@@H](C)[C@]2(C)C1
[1]
  Potency: inactive
[2]
  Potency: inactive
[3]
  Potency: inactive
[4]
  Potency: inactive

## Cc1cc2ncc(-c3ccccc3)nc2cc1C
[1]
  Potency: inactive
[2]
  Potency: inactive
[3]
  Potency: inactive
[4]
  Potency: inactive

## COc1ccc(CCNCc2ccc(OCc3ccc(Cl)nc3)c(OC)c2)cc1OC
[1]
  Potency: inactive
[4]
  Potency: inactive

## [2H]C([2H])([2H])C(OC(=O)[C@H](C)N[P@](=O)(OC[C@H]1O[C@@H](n2ccc(=O)[nH]c2=O)[C@](C)(F)[C@@H]1O)Oc1ccccc1)C([2H])([2H])[2H]
[1]
  Potency: inactive
[2]
  Potency: inactive
[3]
  Potency: inactive

## Cc1c[nH]c(/C=C2\C(=O)Nc3ccccc32)c1CCC(=O)O
[1]
  Potency: inactive
[2]
  Potency: 14.8 µM (active)
[3]
  Potency: 18.6 µM (active)
[4]
  Potency: inactive
[5]
  Potency: inactive
[6]
  Z-AUC: 1.24 (inactive)
[6]; [11]
  Z-AUC: 1.05
[6]; measured here: PEO4 Z-AUC
  Z-AUC: 1.31

## COc1cc2ncnc(Nc3ccc(NC(=O)c4ccccc4)cc3)c2cc1OC
[1]
  Potency: 20.6 µM (active)
[2]
  Potency: 8.2 µM (active)
[3]
  Potency: 5.8 µM (active)
[4]
  Potency: inactive

## COc1ccc2c(c1O)OC(C)(C)c1c-2ccc2c1C(=O)N(c1ccc(C(=O)c3ccccc3)cc1)C2=O
[1]
  Potency: inactive
[4]
  Potency: inactive

## COC1(c2sc3c(N4CCOCC4)nc(-c4cnc(N)nc4)nc3c2C)COC1
[1]
  Potency: 0.184 µM (active)
[2]
  Potency: 0.209 µM (active)
[3]
  Potency: 0.186 µM (active)
[4]
  Potency: inactive
[6]
  Z-AUC: -1.69 (inactive)
[6]; [11]
  Z-AUC: -1.58
[6]; measured here: PEO4 Z-AUC
  Z-AUC: -1.08

## CN1CCC(c2c(O)cc(O)c3c(=O)cc(-c4ccccc4Cl)oc23)C(O)C1 (stereo not drawn)
[1]
  Potency: 0.231 µM (active)
[2]
  Potency: 0.291 µM (active)
[3]
  Potency: 0.259 µM (active)

## CC1=CC(=O)C(C(C)C)=CC1=O
[1]
  Potency: inactive
[2]
  Potency: 14.6 µM (active)
[3]
  Potency: 6.51 µM (active)
[4]
  Potency: inactive

## Cc1cn([C@H]2C[C@H](O)[C@@H](CO)O2)c(=O)nc1N
[1]
  Potency: inactive
[2]
  Potency: inactive
[4]
  Potency: inactive

## O=C(NCCO)c1cc(C(=O)NCCO)cc(C(=O)NCCO)c1
[1]
  Potency: inactive
[2]
  Potency: inactive
[4]
  Potency: inactive

## Cc1cc(Nc2nn(-c3ccccc3)c(=O)c3ccccc23)n[nH]1
[1]
  Potency: 6.51 µM (active)
[2]
  Potency: 1.16 µM (active)
[3]
  Potency: 1.03 µM (active)
[4]
  Potency: inactive

## CC(Sc1nc2c(cnn2-c2cccc(Cl)c2)c(=O)[nH]1)C(N)=O (stereo not drawn)
[1]
  Potency: inactive
[2]
  Potency: inactive
[3]
  Potency: inactive
[4]
  Potency: inactive

## O=C(NCCc1c[nH]c2ccc(O)cc12)c1ccc2ccccc2c1O
[1]
  Potency: 8.2 µM (active)
[4]
  Potency: inactive

## Nc1ccc(-c2cnc(N)c(-c3ccc(Cl)cc3)c2)cn1
[1]
  Potency: inactive
[2]
  Potency: 14.6 µM (active)
[3]
  Potency: 14.6 µM (active)
[7]
  activity: -71.5%
[8]
  activity change, negative = inhibition: -1.94%
[9]
  activity: -33.1%
[10]
  activity: -5.01%

## O=C1NC(=NCc2cccs2)S/C1=C/c1ccc2ncccc2c1
[1]
  Potency: 4.11 µM (active)
[2]
  Potency: 3.66 µM (active)
[3]
  Potency: 2.91 µM (active)
[4]
  Potency: inactive

## O=C1/C(=C/c2ccc(O)c(O)c2)Oc2ccccc21
[1]
  Potency: inactive
[2]
  Potency: 1.84 µM (active)
[3]
  Potency: 2.06 µM (active)

## CCOC(=O)N1CCN(C(=O)Cn2sc3nc(C)cc(C)c3c2=O)CC1
[1]
  Potency: inactive
[4]
  Potency: inactive

## COc1cc(OC)c(C(=O)/C=C/c2ccccc2)c2c1C=CC(C)(C)O2
[1]
  Potency: inactive
[2]
  Potency: 16.4 µM (active)
[3]
  Potency: 18.4 µM (active)

## O=C1NC(=O)C(c2c[nH]c3ccccc23)=C1c1c[nH]c2ccccc12
[1]
  Potency: inactive
[2]
  Potency: 18.6 µM (active)
[3]
  Potency: 20.9 µM (active)
[7]
  activity: -38.2%
[8]
  Potency: 30.6 µM (active)
[9]
  activity: -39.6%
[10]
  activity: -46.7%
[4]
  Potency: inactive
[6]
  Z-AUC: 1.34 (inactive)
[6]; [11]
  Z-AUC: 0.607
[6]; measured here: PEO4 Z-AUC
  Z-AUC: 0.134

## O=C1NCCSc2c1sc1ccc(O)cc21
[1]
  Potency: 6.51 µM (active)
[2]
  Potency: 5.8 µM (active)
[3]
  Potency: 3.66 µM (active)
[4]
  Potency: inactive

## CC(C)(N)c1cc(C(=O)N[C@@H]2CCc3ccc(Oc4ccnc5c4CCC(=O)N5)cc3C2)cc(C(F)(F)F)c1
[1]
  Potency: 18.4 µM (active)
[2]
  Potency: 11.6 µM (active)
[3]
  Potency: 14.6 µM (active)
[4]
  Potency: inactive
